The results in this text go back to PubChem BioAssay (NCATS).

Where “and” joins values, the source holds several entries; their conditions need not be identical. Equal entries are not always repeated. Inconclusive results are not listed. Calls of active or inactive are those of the source. Unless noted, calls come from the whole dose curve; as a rule, active = well fitted curve in the direction sought with a large enough effect; inconclusive = small, poorly fitted or top-dose-only effect, or another doubt; inactive = no such curve, though single readings can be large; an effect the other way counts as inactive or inconclusive.

Test [1] can be described thus: qHTS Assay for Lipid Storage Modulators (AID 1519; calls by dose curve; for activity change, negative = inhibition: % is set by controls: 0 for no effect and ±100 for the full control effect). Particulars: Drosophila S3 cells, BODIPY lipid droplet/cell ratio, laser cytometry, cells loaded with oleic acid. In short, it runs like this: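 Cells seeded at 5,000 per well were treated with compounds over a concentration series and loaded with oleic acid (400 uM, as added). Lipid droplet fluorescence (488 nm excitation, 500-530 nm channel) was read by laser-scanning cytometry and normalized to 20 uM Triacsin C.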
On the technique in general: In qHTS, concentration-response curves come from the screen itself.

The target of test [2] is Alpha-galactosidase A (Homo sapiens) (UniProt P06280). The experiment in a line: Counterscreen for Glucocerebrosidase Inhibitors: qHTS Assay for Human alpha-Galactosidase at pH 4.5 (AID 992). Note: 0% is about no effect. Conditions: purified enzyme, fluorogenic substrate; series mostly up to 76.9 µM. In short, it runs like this:
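Quantitative HTS: compounds tested from 0.7 nM up to 77 uM against 2 nM enzyme with 80 uM 4-MU alpha-D-galactopyranoside. The 20 min room-temperature reaction is stopped with 1M NaOH/1M glycine, pH 10.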
(In general: Counterscreens check selectivity or assay interference.)

The target in test [3] is alpha-glucosidase (Oryza sativa, rice) (UniProt Q653V4). Kind of test: Counterscreen for Glucocerebrosidase Inhibitors: qHTS Assay for Rice alpha-Glucosidase at pH 5.0 (AID 997).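 Note: 0% = full activity with enzyme and -100% = basal without enzyme.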 Conditions: rice alpha-glucosidase enzyme activity; series mostly up to 76.9 µM. The procedure, abridged: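 Rice alpha-glucosidase (4 nM final) with 400 uM 4-methylumbelliferyl-alpha-D-glucopyranoside in citrate buffer pH 5.0, 20 min at room temperature, stopped at pH 10; fluorescence 365/440 nm, compounds 0.7 nM–77 uM, AC50 from Hill fits.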

The target of test [4] is DNA repair nuclease/redox regulator APEX1 (Homo sapiens) (UniProt P27695). The experiment in a line: qHTS Validation Assay for Inhibitors of the Human Apurinic/apyrimidinic Endonuclease 1 (APE1) (AID 1705;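 note: TAMRA fluorescence gain over two minutes as APE1 cuts a quenched THF abasic duplex; % is set by controls: 0 for no effect and ±100 for the full control effect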). Conditions: purified APE1 endonuclease activity, fluorescence, titration; series mostly up to 57.1 µM. In short, it runs like this: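 Human APE1 was preincubated with compound for 15 min at room temperature, then 50 nM (final) THF-abasic double-stranded DNA substrate bearing 5'-TAMRA and 3'-BHQ-2 was added. Incision-driven fluorescence rise (ex 525/em 598 nm) was read kinetically.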

Test [5] in a line: Counterscreen for APE1 Inhibitors: Fluorescent Dye Displacement Validation Assay (AID 1707).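 Note: plate controls were ThO with dsDNA and no compound for no effect and ThO without dsDNA for full effect.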 Particulars: fluorescent dye displacement from DNA; series mostly up to 57.1 µM. In short, it runs like this:
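Compounds are scored by their ability to displace Thiazole Orange (250 nM) from a 50 nM TAMRA-tagged duplex bearing a tetrahydrofuran abasic site. Buffer is 50 mM Tris-HCl pH7.5, 50mM NaCl, 2 mM MgCl2, 0.01% Tween-20.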

Test [6] concerns the target Endonuclease 4 (Escherichia coli (strain K12)) (UniProt P0A6C1). The experiment in a line: Counterscreen for APE1 Inhibitors: qHTS Validation Assay for Inhibitors of Endonuclease IV (AID 1708). Note: % is set by controls: 0 for no effect and ±100 for the full control effect. Particulars: E. coli endonuclease IV, DNA cleavage fluorescence; series mostly up to 57.1 µM. In short, it runs like this: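 Concentration-response counterscreen run identically to the APE1 assay: 15 min room-temperature preincubation of 2 nM enzyme with compound, reaction started with 50 nM quenched abasic DNA, progress taken from kinetic fluorescence.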

Test [7] in a line: qHTS for differential inhibitors of proliferation of Plasmodium falciparum line 7G8 (AID 1815).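 Note: parasite growth measured after three days of incubation; plate controls were vehicle wells for no effect and reference inhibitor wells for full effect.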 Conditions: Plasmodium falciparum 7G8 proliferation inhibition; series mostly up to 28.7 µM.
The nature of test [8]: qHTS for differential inhibitors of proliferation of Plasmodium falciparum line GB4 (AID 1816).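 For activity change, negative = inhibition: 0% = vehicle DMSO and -100% = reference inhibitor.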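 Note: parasite growth measured after 72 h incubation.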 Note: potency is the fitted concentration of half-maximal effect. Particulars: Potency: Plasmodium falciparum GB4 proliferation inhibition; series mostly up to 28.7 µM.
A short description of test [9]: qHTS for differential inhibitors of proliferation of Plasmodium falciparum line 3D7 (AID 1876). Note: potency is the fitted concentration of half-maximal effect. Particulars: P. falciparum 3D7 proliferation inhibition; series mostly up to 28.7 µM.
Test [10] is described as follows: qHTS for differential inhibitors of proliferation of Plasmodium falciparum line D10 (AID 1877).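 For activity change, negative = inhibition: plate controls were vehicle wells for no effect and reference inhibitor wells for full effect.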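 Note: parasites grown with compound for 72 h before DNA staining.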 Note: potency is the fitted concentration of half-maximal effect. Conditions: series mostly up to 28.7 µM.
The nature of test [11]: qHTS for differential inhibitors of proliferation of Plasmodium falciparum line Dd2 (AID 1882).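 Note: plate controls were DMSO vehicle for no effect and 0.29 µM artemisinin for full effect; nearly all actives have a fitted effect of over 65% in size.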 Conditions: Potency: Plasmodium falciparum Dd2 proliferation inhibition; series mostly up to 28.7 µM. In short, it runs like this: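 Dd2-infected erythrocytes (0.3% parasitemia, 2.5% hematocrit final) incubated with compound 72 h at 37 C, 5% CO2; lysed with saponin/Triton buffer containing SYBR Green I, incubated overnight in the dark, then read by fluorescence (485/535 nm). Normalized to 0.29 uM artemisinin and DMSO.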

A short description of test [12]: qHTS for differential inhibitors of proliferation of Plasmodium falciparum line W2 (AID 1883).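 For activity change, negative = inhibition: 0% = vehicle wells and -100% = control inhibitor wells.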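 Note: parasites grown with compound for 72 h before lysis and staining.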 Note: potency is the fitted concentration of half-maximal effect. Particulars: Potency: Plasmodium falciparum W2 proliferation inhibition; series mostly up to 28.7 µM.
Test [13] in a line: qHTS for differential inhibitors of proliferation of Plasmodium falciparum line HB3 (AID 1886).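 For activity change, negative = inhibition: plate controls were vehicle for no effect and reference inhibitor for full effect.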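 Note: parasites grown with compound for 72 h before SYBR Green readout.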 Note: potency is the fitted concentration of half-maximal effect. Conditions: Potency: Plasmodium falciparum HB3 proliferation inhibition; series mostly up to 28.7 µM.
The target in test [14] is Alpha-galactosidase (Coffea arabica) (UniProt Q42656). Kind of test: Counterscreen for Glucocerebrosidase Inhibitors: qHTS Assay for Coffee Bean alpha-Galactosidase at pH 5.9 (AID 998).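 Note: plate controls were uninhibited enzyme for no effect and no-enzyme basal signal for full effect.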 Conditions: coffee bean alpha-galactosidase enzyme assay; series mostly up to 76.9 µM. In short, it runs like this:
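Green coffee bean enzyme (2 nM final) was incubated with compounds (0.7 nM–77 uM) and 4-methylumbelliferyl alpha-D-galactopyranoside (80 uM) in citrate buffer pH 5.9, 20 min at room temperature. High-pH stop; fluorescence 365/440 nm; AC50 from Hill fits.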

Setting [15] is: measured here: cell count channel max response.
Setting [16] is: measured here: lipid channel max response.

Chain of Alpha-galactosidase (Coffea arabica) (Q42656 whole entry, looked up): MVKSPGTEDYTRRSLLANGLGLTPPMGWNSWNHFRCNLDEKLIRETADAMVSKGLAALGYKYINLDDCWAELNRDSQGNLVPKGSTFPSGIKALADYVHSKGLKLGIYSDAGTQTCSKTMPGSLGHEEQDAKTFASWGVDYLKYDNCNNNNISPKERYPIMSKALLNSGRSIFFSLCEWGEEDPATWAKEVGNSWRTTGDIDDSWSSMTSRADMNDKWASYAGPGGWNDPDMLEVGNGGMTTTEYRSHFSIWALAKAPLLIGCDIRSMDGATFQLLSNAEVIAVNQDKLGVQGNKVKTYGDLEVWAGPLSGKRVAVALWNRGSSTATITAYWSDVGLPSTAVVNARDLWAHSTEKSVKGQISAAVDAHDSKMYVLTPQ
Chain of Alpha-galactosidase A (Homo sapiens) (P06280 whole entry, looked up): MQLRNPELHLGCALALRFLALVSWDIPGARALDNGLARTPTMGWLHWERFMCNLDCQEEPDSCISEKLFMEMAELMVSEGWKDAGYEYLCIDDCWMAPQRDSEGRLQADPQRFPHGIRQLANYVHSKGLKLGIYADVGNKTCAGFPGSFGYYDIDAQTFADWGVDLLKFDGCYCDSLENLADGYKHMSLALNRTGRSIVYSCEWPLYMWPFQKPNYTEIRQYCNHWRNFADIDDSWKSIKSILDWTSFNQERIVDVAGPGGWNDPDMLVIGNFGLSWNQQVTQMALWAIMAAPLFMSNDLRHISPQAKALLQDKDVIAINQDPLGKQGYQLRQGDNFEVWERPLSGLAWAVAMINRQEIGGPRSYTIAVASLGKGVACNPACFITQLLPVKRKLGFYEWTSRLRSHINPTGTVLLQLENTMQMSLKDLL
Chain of DNA repair nuclease/redox regulator APEX1 (Homo sapiens) (P27695 whole entry, looked up): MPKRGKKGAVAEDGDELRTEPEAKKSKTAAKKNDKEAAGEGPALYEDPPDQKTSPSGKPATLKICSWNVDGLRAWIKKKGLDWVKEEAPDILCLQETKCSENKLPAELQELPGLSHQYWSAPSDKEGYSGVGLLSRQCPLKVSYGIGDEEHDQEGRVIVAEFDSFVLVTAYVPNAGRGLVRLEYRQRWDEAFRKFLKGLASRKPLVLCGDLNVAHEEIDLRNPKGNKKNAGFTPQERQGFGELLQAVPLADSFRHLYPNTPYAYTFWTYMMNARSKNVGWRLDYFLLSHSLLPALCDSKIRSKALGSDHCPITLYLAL

`Cc1ccc(N=CN(C)C=Nc2ccc(C)cc2C)c(C)c1`: the activity change, negative = inhibition in [1] (at 57.5 µM (top of the series)) was 14.3% (inactive). Also, the max response in test [1] (setting [15]) worked out at 10.9%; in [1] (setting [16]) it was 26.2%.
Turning to `O=C(NC(=O)c1c(F)cccc1F)Nc1cc(Cl)c(OC(F)(F)C(F)C(F)(F)F)cc1Cl` (configuration not stated), the activity change, negative = inhibition in test [1] (at 57.5 µM (top of the series)) is -23.4% (inactive). Further, the max response is 4.92% in test [1] (setting [15]) and -17.8% in test [1] (setting [16]).
For `CCCC(C)C1(CC)C(=O)N=C(S)NC1=O` (configuration not stated), the activity change, negative = inhibition in test [1] (at 57.5 µM (top of the series)) is 4.86% (inactive). The figures for the max response in test [1] (setting [15]) and in test [1] (setting [16]) were -3.79% and 1.05%, respectively.
With `OC(c1ccccc1)(c1ccccc1)C1CCNCC1`, the activity change, negative = inhibition in test [1] (at 25.7 µM (top of the series)) is -3.2% (inactive). Further, the max response in test [1] (setting [15]) is -4.3%; in test [1] (setting [16]), -6.81%.
Turning to `Clc1ccc(C(OCCN2CCCCC2)c2ccccc2)cc1` (configuration not stated), in test [1] (at 57.5 µM (top of the series)), the activity change, negative = inhibition was 10.4% (inactive). Further, the max response in test [1] (setting [15]) is 15.5%; in test [1] (setting [16]), 25.9%.
In the case of `NC(=O)CN1CCCC1=O`, the call in test [2], in [3], in test [4], in test [5] and in test [6] was inactive. For the same molecule, the activity change, negative = inhibition in test [1] (at 25.7 µM (top of the series)) is -1.06% (inactive); in test [1] (at 57.5 µM (top of the series)), 8.11% (inactive). Moreover, the max response is -2.61% and 10.4% in test [1] (setting [15]); -4.04% and 22.9% in [1] (setting [16]). The Potency entry in [7], in [8], in [9], in test [10], in test [11] and in test [12] was “inactive” each time. Moreover, the Potency result in test [13] was “inactive”.
Turning to `C[C@H](N)[C@H](O)c1ccc(O)c(O)c1`, the molecule was called inactive in [2], in test [3] and in test [14]. Further, the activity change, negative = inhibition in [1] (at 25.7 µM (top of the series)) was -2.9% (inactive). The max response in [1] (setting [15]) is -12%; in test [1] (setting [16]) it was -13.5%.
For the molecule `COc1ccc(C(=O)N2CCCC2=O)cc1`, the call in test [2], in test [3], in [14], in test [4], in [5] and in test [6] was inactive. In addition, the activity change, negative = inhibition in [1] (at 57.5 µM (top of the series)) is -0.445% (inactive). The max response came to 21.4% in [1] (setting [15]) and 19.3% in test [1] (setting [16]). In addition, the Potency result in test [7], in [8], in test [9], in test [10], in test [11] and in [12] was “inactive” throughout. Also, in test [13], the Potency result is “inactive”.
Turning to `NC(N)=NC(=O)c1nc(Cl)c(N)nc1N`, the call in [14] was inactive. Besides, the activity change, negative = inhibition was -0.295% (inactive) in test [1] (at 25.7 µM (top of the series)); -0.935% (inactive) and 5.62% (inactive) in test [1] (at 57.5 µM (top of the series)). Besides, the max response in test [1] (setting [15]) is 12.3% and 6.32% and 9.51%; in test [1] (setting [16]), 15.3% and 5.93% and 17.9%. Besides, the Potency in test [8] was 12.6 µM (active); in [9] it was 11.2 µM (active); in test [10], 8.91 µM (active); in test [12], 8.91 µM (active); in [13], 10 µM (active).
For `CN(C)C(=O)Oc1cccc([N+](C)(C)C)c1`, the activity change, negative = inhibition in test [1] (at 25.7 µM (top of the series)) was -1.76% (inactive); in [1] (at 57.5 µM (top of the series)), 8.87% (inactive). For the same molecule, the max response in test [1] (setting [15]) is 2.56% and -8.73%; in test [1] (setting [16]), 2.57% and 1.95%.
